Laboratory results reported in ChEMBL document CHEMBL3988442, “University of Dundee, Small-Polar-MMV Screening Library” (2021).
In all, about 48,000 compounds went through this assay and about 13,000 (27%) showed an effect of 50% or more. The list shows a part of the results.

The compounds below were run on Wolbachia pipientis (assay: Anti-Wolbachia Cell-Based Screen). Settings: 5 µM.
Type: functional
Parameters: scale not given: in the data most compounds retested in dose-response had high values

SMILES | Percent Effect
Cc1cccn2c(=O)cc(CN3CCCCC3Cn3cncn3)nc12 (centres undefined) | -0.6189%
Cc1ncsc1C(=O)N1CCC(O)(Cn2c(C)cc3ccncc32)CC1 | 102%
Cn1cc(CN2CCc3nc4ccccc4c(=O)n3CC2)cn1 | 97.31%
Cc1ccc(NC(=O)c2nc(N3CCCCC3)ncc2Cl)cc1I | 14.77%
CC(SCCC(=O)NC(N)=O)c1ccccc1F (centres undefined) | -10.14%
O=C(CCC1CCCC1)N1C[C@H]2CC[C@@H]1CN(Cc1ccncc1)C2 | 3.308%
CCN(CCc1nccs1)C(=O)c1ccco1 | -4.795%
O=C(c1cccs1)N1CCN(C(=O)c2ncoc2-c2ccco2)CC1 | -2.664%
NC(=O)C1(c2cnccn2)CCCN1Cc1ccc(F)c(F)c1 (centres undefined) | 80.27%
O=C(CN1CCCCC1)Nc1ncc(Br)cc1Br | 116.4%
O=C(NCc1nc(C2CC2)no1)N1CCOC(c2cccc(F)c2)C1 (centres undefined) | -4.4%
CCN1CCN(CC(O)c2ccc(F)cc2)CC1 (centres undefined) | 5.506%
CCc1nc(C2CCCN(C(=O)c3ccc(OC(C)C)nc3)C2)no1 (centres undefined) | 4.592%
C[C@@H](NC(=O)c1ccc(Cl)cc1)c1onc(-c2cccnc2)c1C(=O)O.Cl | -10.74%
Cc1ccc(N2CCCN(C(=O)C3(C#N)CCCCC3)CC2)nn1 | 12.99%
CN(CC(=O)N1CCN(c2ccccc2F)CC1)c1cnccn1 | 4.093%
CC1(C)CC(N2Cc3nc(N)ncc3C2=O)CC(C)(C)N1 | -10.52%
O=C1NCC[C@]12CN(Cc1ccsc1)C[C@H]2c1ccccc1 | 6.958%
CCC(C)(C)NCc1nc(C(C)(C)NC(=O)OC(C)(C)C)no1 | 2.253%
COc1cc(N2CCCn3cnc(COC(C)C)c3C2)ncn1.O=CO | -4.807%
CCNc1ncc(C(=O)NCCc2csc(-c3ncccn3)n2)cn1 | -22.07%
CCOCc1nnc(NCc2ccsc2)o1 | -11.46%

SMILES | Percent Effect
C[C@@H](CO)Nc1nccc(-c2cnc3sc(Cl)cn3c2=O)n1 | 101.5%
O=C(NC[C@H]1OC[C@@H]2CN(Cc3ccco3)CC[C@@H]21)c1cscn1.O=C(O)C(F)(F)F | 98.96%
O=C(CNC(=O)c1cnc2ccccc2c1O)NCCn1ccnc1 | -3.022%
CCS(=O)(=O)N1CCC2(CCCN(Cc3ccc(F)c(F)c3)C2=O)C1 (centres undefined) | -34.42%
Cc1nn(C)c(C)c1C1CCCN1C(=O)c1ccc(Cl)o1 (centres undefined) | -7.187%
Cc1cnn(CC2CCCN2CC(=O)NCc2ccccn2)c1 (centres undefined) | 118.9%
CCN1CCN(S(=O)(=O)c2cc(C)c(Cl)cc2Cl)CC1 | 18.7%
O=C(c1ccc(-n2ccnc2)nc1)N1CCCC(n2cccn2)C1 (centres undefined) | -14.33%
Cc1nn(C)cc1CCC(=O)N1CCCC(n2cncn2)C1 (centres undefined) | -0.08809%
CCn1c(Cn2cncn2)nnc1C1CCN(C(=O)CCSC)CC1 | 0.8054%
CC(C)CN1CC[C@@H]2[C@H](CC1)N(C(=O)c1ccccc1)CCS2(=O)=O.O=C(O)C(F)(F)F | -7.451%
CC(=O)N1CCN(Cc2csc(-c3cnn(C)c3)n2)CC1 | -2.698%
Cc1c(C(C)NC2CCN(C(C)C)CC2)cnn1-c1ccc(F)cc1F (centres undefined) | -0.2198%
O=S(=O)(c1ccc(-c2nc3c([nH]2)CCNC3)cc1)N1CCCC1 | -8.56%
Cc1ncccc1CNCC1CCCN1c1cccnn1 (centres undefined) | 86.13%
CN(C)C(=O)C1(C)CN(Cc2cn(C)c3ccccc23)CCO1 (centres undefined) | 120.9%
Cc1cc(C(=O)N2CCNC(=O)C2)c(C)n1CC(F)(F)F | -17.07%
Cc1cccc(-c2noc(CN3CCc4nn(C)c(=O)cc4C3)n2)c1 | -3.74%
CN(C)CC1CSCCCN1C(=O)c1cccc(C(F)(F)F)c1 (centres undefined) | 90.72%
CC(C)N(Cc1cnn(C)c1)C(=O)c1ccnc(N(C)C)c1 | 14.77%
O=C(c1ccco1)N1CCO[C@@H]2CN(c3ncc(F)cn3)CC[C@@H]2C1 | -7.545%
CCc1nccn1C1CCCN(C(=O)Cc2cn3ccsc3n2)C1 (centres undefined) | 106.2%

SMILES | Percent Effect
CC(C)Oc1ncc(C(=O)N2CCC(N(C)C)CC2)cc1Cl | -24.51%
Br.O=C(O)c1csc(NCCc2ccccc2)n1 | 93.16%
CC(C)CN1CCC(c2nnc(CN3CCCC3)n2C2CC2)CC1 | 11.32%
Cn1nc(C(=O)N(CC(F)(F)F)c2cccc(Cl)c2)ccc1=O | -17.45%
COCc1ccccc1CNC(=O)CN1CCC2(CCOC2)C1 (centres undefined) | -0.6554%
Cc1nc(COCC2CN(C(=O)N(C)C)Cc3nccn3C2)cs1.O=C(O)C(F)(F)F (centres undefined) | 91.86%
CCN(Cc1nccs1)Cc1cc(Cl)ccc1OC | -0.3926%
CCOCC(O)CN1CCN(C(=O)c2cc(F)cc(F)c2)CC1 (centres undefined) | 99.72%
Cc1n[nH]cc1CNCc1cccc(OCC(F)(F)F)c1.Cl | -11.93%
Cn1cncc1-c1nnc([C@H]2CCN(Cc3ccc(CO)o3)C2)o1 | -1.062%
Cc1cc2cc(C(=O)N3CCN(CCO)[C@@H]4CS(=O)(=O)C[C@@H]43)ccc2o1 | -0.6581%
CN(C)C(=O)COCC1CN(Cc2ccco2)Cc2ncn(C)c21.O=C(O)C(F)(F)F.O=C(O)C(F)(F)F (centres undefined) | 91.74%
N#Cc1ccc(CNC(=O)NC2CCN(CC(F)(F)F)C2)cc1 (centres undefined) | 9.13%
Cc1c(C2NC3(CCCC3)C(=O)N2CC2CC2)cc(C#N)n1C (centres undefined) | -11.2%
CCN1C(=O)C(c2ccccc2)CC12CCN(Cc1cccnc1)CC2.O=C(O)C(F)(F)F.O=C(O)C(F)(F)F (centres undefined) | -2.584%
CC(C)n1cc(CN2CCCN(C(=O)C3CCOC3)CC2)cn1 (centres undefined) | 103.2%
Cc1cnn(CCNc2ncnc3c2CCN(CC2CCOC2)CC3)c1 (centres undefined) | 11.29%
CCOC1CC2(CCN(C(=O)COC)CC2)c2cc(C)ccc21 (centres undefined) | 10.7%
CCC(C(=O)NCc1ccccn1)N(c1cccc(C)c1)S(C)(=O)=O (centres undefined) | 1.713%
Cc1ccsc1C(=O)Nc1ccc(N2CCC(O)CC2)c(C#N)c1 | -13.01%
CN(C)S(=O)(=O)N1CCC(Oc2ccc(C#N)cn2)CC1 | -10.68%
Cc1cnccc1N1CCN(C(=O)C2CC3(CCNCC3)CN2)CC1 (centres undefined) | 31.13%

SMILES | Percent Effect
CN(C)C(=O)CS(=O)(=O)Cc1ccn(-c2cccc(F)c2)n1 | 3.991%
CC(C)CNC(=O)Nc1ccc(CN2CCOC2=O)cc1 | -13.36%
CC(C)N1C[C@@H](CO)[C@H](c2ccccc2)S1(=O)=O | 103.9%
O=C1N(C2CCCCC2)CCCC12CCN(S(=O)(=O)c1cccnc1)C2 (centres undefined) | 14.14%
Cc1nn(C)c(C)c1-c1ccc(=O)n(C(C)C(=O)NC(C)(C)C)n1 (centres undefined) | 122.1%
CN(C)C(=O)COCC1CN(Cc2ccoc2)Cc2ncn(C)c21.O=C(O)C(F)(F)F.O=C(O)C(F)(F)F (centres undefined) | 111.6%
COc1cc(C(=O)NCC2CC2)nc2c(C)cc(F)cc12 | 82.93%
Cc1ccccc1CSc1nc(N)cc(N2CCCC(C(N)=O)C2)n1 (centres undefined) | -15%
CC(OCC1CC1)C(=O)Nc1ccn(Cc2ccccc2)n1 (centres undefined) | -8.999%
CCN(CC)C(=O)c1nnn(Cc2ccccc2)c1OC | 4.418%
O=C(C1CCN(c2nc3nc[nH]c(=O)c3s2)CC1)N1CCCCC1 | 84.01%
COCC1CN(C(=O)Cc2cccc(F)c2)Cc2ccnn2C1.O=C(O)C(F)(F)F (centres undefined) | 13.65%
CN(Cc1noc(C(C)(C)C)n1)CC1CCN(CCO)CC1 | -10.5%
Cc1n[nH]c(C)c1CN1CC[C@@H]2[C@@H](CCC(=O)N2CCc2c[nH]cn2)C1 | -6.371%
NC(=O)NC(CC(=O)NCCc1ccc(F)cc1)c1ccccc1 (centres undefined) | 2.194%
CS(=O)(=O)N1CCN(C(=O)CCC2CCCO2)CC1 (centres undefined) | 1.133%
CC(=O)N1CCC(CN2CCN(Cc3nccn3C)C(C)C2)CC1 (centres undefined) | -3.409%
CN(C)CCC1CCCCN1Cc1cnn(C)c1C1CC1 (centres undefined) | -0.7786%
COc1ccc(C2CCCN2S(=O)(=O)N(C)CC(C)C)cc1 (centres undefined) | -5.01%
CCOC(=O)C1(CCOC)CCN(Cc2nccn2CC)CC1 | -7.374%
CC(C)(C)NC(=O)[C@@H]1Cc2ccccc2CN1Cc1cccs1 | 16.75%
COc1ccc(CC(=O)NC2(C)CCS(=O)(=O)C2)cc1F (centres undefined) | 7.488%

SMILES | Percent Effect
O=C(C1CCCO1)N1CCCn2c(nnc2Cn2cccc2)C1 (centres undefined) | -19.79%
COc1ccccc1C(=O)NC(c1ccccn1)[C@H]1CC[C@H](CN)CC1 (some centres undefined) | 100.4%
CC1CCN(c2cc(NC(=O)C3CC3)ncn2)CC1 | 10.56%
CC(C)c1nn(C)c(Cl)c1CNCc1ccc2c(c1)OCCO2.Cl | -6.63%
CS(=O)(=O)Nc1cccc(CNC(=O)CCc2ccsc2)c1 | -4.988%
Cc1ccc(N2CCN(c3ccccc3C)CC2C)nn1 (centres undefined) | -2.059%
CN(C)CC(=O)N1CCC2(CCN(Cc3ccccn3)C2=O)C1 (centres undefined) | -12.92%
CCn1nnc2c1CCN(S(C)(=O)=O)C2COCc1ccccc1 (centres undefined) | -2.948%
CC(C)n1cnnc1CN(C)Cc1ccc(CO)o1 | -7.369%
CCN(Cc1ccncc1)C1CCCN(Cc2ccc(F)cc2OC)C1 (centres undefined) | -6.511%
Cc1cc(-n2cncn2)n2ncnc2n1 | 116%
c1ccc(-c2nnn3c2COC(CNCC2CC2)C3)cc1 (centres undefined) | -10.69%
Clc1cccc(-c2nc(CNC3CCc4ncnn4C3)co2)c1 (centres undefined) | 112.7%
Cc1nc(CN2CCCN(C(=O)c3sccc3C#N)CC2)cs1 | 111.7%
CC(C)(C)c1cc(NC(=O)CN2CCCC2Cn2cccn2)on1 (centres undefined) | 83.96%
CC(C)CN1C(=O)C2(CCCC2)NC12CCSCC2 | -2.921%
CNC(=O)c1nc2c(s1)CCN(C(=O)c1cccnc1)CC2.O=C(O)C(F)(F)F | -13.23%
O=C(NC1CCN(C2CC2)CC1)c1cc(Cl)ccc1-n1cnnn1 | -15.3%
COCc1nc(C(=O)NS(=O)(=O)c2ccc(F)c(F)c2)cs1 | -13.23%
O=C(CCc1nc(Cl)n[nH]1)N1C[C@H](CO)C[C@H](CN2CCCC2)C1 | -2.773%
CCOC(=O)CN1CCC2(CC1)CC(=O)c1ccc3ccccc3c1O2 | 117.9%
